The panel holds about 83,000 compounds, 20% with a hit somewhere; the sample as a whole holds those more often.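 The test compound was applied at a single concentration to cells in 96-well plates for 48 hours, and percent growth was recorded.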 Unmarked numbers belong to inactive results. Active and inactive are the calls of the source. Rule for the calls: active = growth percent below 10; inactive = the rest.

Test systems include HCT-15 colon; HT29 colon; SNB-75 CNS; SNB-19 CNS; U251 CNS; PC-3 prostate; SK-MEL-5 melanoma; UACC-62 melanoma; LOX IMVI melanoma; SK-MEL-28 melanoma; SK-MEL-2 melanoma; EKVX NSCLC; SN12C renal; UO-31 renal; TK-10 renal; ACHN renal; CAKI-1 renal; A498 renal; CCRF-CEM leukemia; MOLT-4 leukemia.
Test in all cases: NCI-60 one-dose screen, 48 h (100 = growth as untreated, 0 = no growth, -100 = all killed)
What all share (conditions): 10 µM unless noted

`CCCCCCCCCCCCCCCC(=O)OC[C@@]1(O)C[C@@]23CC[C@@H]4C(C)(C)[C@H](O)CC[C@@]4(C)[C@@H]2CC[C@H]1C3`: the growth with HCT-15 colon is 107%; in the assay with HT29 colon, 104%; with SNB-75 CNS, 99.6%; in the assay with SNB-19 CNS, 96.7%; with U251 CNS, 107%; in the assay with PC-3 prostate, 100%. The growth in the assay on SK-MEL-5 melanoma was 102%; in the assay on UACC-62 melanoma, 100%; in the assay with LOX IMVI melanoma, 103%; with SK-MEL-28 melanoma it was 110%; with SK-MEL-2 melanoma, 104%; in the assay on EKVX NSCLC, 100%. Also, the growth was 96% in the assay with SN12C renal; 92.4% with UO-31 renal; 101% with TK-10 renal; 108% in the assay on ACHN renal; 94.2% with CAKI-1 renal; 105% with A498 renal. Besides, the growth in the assay with CCRF-CEM leukemia is 100%; with MOLT-4 leukemia, 101%.

Consider `O=C(Nc1ccc2ncnc(Nc3ccc(Oc4cccc(F)c4)c(Cl)c3)c2c1)c1ccc(CN2CCOCC2)cc1`, for which the growth was 11.2% in the assay on HCT-15 colon; 20.9% in the assay on HT29 colon; 55.8% with SNB-75 CNS; 50.8% in the assay with SNB-19 CNS; 36.5% in the assay on U251 CNS; 14.6% in the assay on PC-3 prostate. For the same compound, the growth is 4.82% (active) in the assay on SK-MEL-5 melanoma; 53.5% with UACC-62 melanoma; 8.89% (active) in the assay on LOX IMVI melanoma; 52.2% with SK-MEL-28 melanoma; 59.1% in the assay with SK-MEL-2 melanoma; 30.4% in the assay with EKVX NSCLC. In addition, the growth in the assay with SN12C renal was 39%; in the assay on UO-31 renal it was 20.3%; in the assay with TK-10 renal it was 53.6%; with ACHN renal, 17.5%; in the assay with CAKI-1 renal, 24.4%; in the assay with A498 renal, 53.9%. Further, the growth with CCRF-CEM leukemia was 2.89% (active); in the assay with MOLT-4 leukemia, -3.45% (active).

On to `COc1ccc(NC(=O)c2sc3nc(C)c(C(O)c4ccc(OC)cc4)cc3c2N)cc1` (stereo not given), for which the growth with HCT-15 colon was 16.3%; in the assay on HT29 colon it was 4.97% (active); in the assay with SNB-75 CNS it was -16% (active); in the assay on SNB-19 CNS, 71.2%; in the assay on U251 CNS, 25.9%; in the assay on PC-3 prostate, 22.6%. Besides, the growth in the assay on SK-MEL-5 melanoma was 9.53% (active); in the assay on UACC-62 melanoma it was 31.6%; in the assay on LOX IMVI melanoma, 40.5%; in the assay with SK-MEL-28 melanoma, 65.8%; in the assay with SK-MEL-2 melanoma, 45.6%; in the assay with EKVX NSCLC it was 47.9%. The growth in the assay on SN12C renal was 33%; in the assay on UO-31 renal, 20.6%; with TK-10 renal it was 60.7%; in the assay with ACHN renal, 36.3%; with CAKI-1 renal, 30.4%; with A498 renal it was 12.6%. Moreover, the growth is 21.7% in the assay with CCRF-CEM leukemia and 15.8% with MOLT-4 leukemia.

Take `Cc1cccc(Oc2ccc(Nc3ncnc4ccc(NC(=O)CNCCO)cc34)cc2Cl)c1`: the growth in the assay on HCT-15 colon was 62.6%; with HT29 colon, 38.4%; in the assay with SNB-75 CNS, 77.1%; in the assay with SNB-19 CNS, 65.6%; in the assay with U251 CNS, 44.9%; with PC-3 prostate, 61.4%. Also, the growth is 77.6% with SK-MEL-5 melanoma; 97.6% in the assay on UACC-62 melanoma; 14.6% with LOX IMVI melanoma; 68.8% in the assay on SK-MEL-28 melanoma; 87.8% in the assay with SK-MEL-2 melanoma; 34.9% in the assay with EKVX NSCLC. Besides, the growth was 39.4% in the assay with SN12C renal; 41% in the assay with UO-31 renal; 39.8% in the assay with TK-10 renal; 27.1% in the assay with ACHN renal; 52.9% in the assay on CAKI-1 renal; 49.7% in the assay on A498 renal. Further, the growth in the assay on CCRF-CEM leukemia is 72.3%; in the assay on MOLT-4 leukemia, 62%.

`CCOC(=O)C1CC(=O)c2cc(OC)c(OC)cc2C1` (stereo not given): the growth in the assay with HCT-15 colon was 100%; with HT29 colon, 88.6%; in the assay on SNB-75 CNS, 91.7%; with SNB-19 CNS, 100%; with U251 CNS, 103%; in the assay on PC-3 prostate, 86.4%. In addition, the growth was 109% in the assay with SK-MEL-5 melanoma; 88.5% in the assay on UACC-62 melanoma; 104% with LOX IMVI melanoma; 119% in the assay with SK-MEL-28 melanoma; 107% in the assay with SK-MEL-2 melanoma; 114% in the assay on EKVX NSCLC. Further, the growth with SN12C renal was 100%; in the assay on UO-31 renal it was 93.6%; in the assay on TK-10 renal, 126%; in the assay with ACHN renal, 107%; with CAKI-1 renal, 120%; with A498 renal, 129%. Further, the figures for the growth in the assay with CCRF-CEM leukemia and with MOLT-4 leukemia were 84.6% and 94.3%, respectively.

Take `COc1ccccc1/C=C1\COc2ccc(-c3ccccc3)cc2C1=O`: the growth was 22.7% with HCT-15 colon; 5.36% (active) in the assay with HT29 colon; 42.2% in the assay on SNB-75 CNS; 69.1% in the assay on SNB-19 CNS; 17.3% in the assay with U251 CNS; 27.2% in the assay with PC-3 prostate. Besides, the growth was 27.5% with SK-MEL-5 melanoma; 40.6% with UACC-62 melanoma; 18.7% in the assay on LOX IMVI melanoma; 57.3% in the assay with SK-MEL-28 melanoma; 44.7% in the assay on SK-MEL-2 melanoma; 94% in the assay on EKVX NSCLC. In addition, the growth was 54% in the assay with SN12C renal; 49.3% with UO-31 renal; 52% in the assay with TK-10 renal; 60.8% in the assay on ACHN renal; 86.4% in the assay with CAKI-1 renal; 42.8% with A498 renal. The figures for the growth in the assay on CCRF-CEM leukemia and in the assay on MOLT-4 leukemia were -25.3% (active) and -18% (active), respectively.

For the compound `CCOC(=O)c1cnc2c(cnn2CC)c1NN=C(C)C`, the growth with HCT-15 colon is 86%; in the assay on HT29 colon, 84.7%; in the assay on SNB-75 CNS, 69%; in the assay with SNB-19 CNS, 87.6%; in the assay with U251 CNS it was 90.4%; with PC-3 prostate it was 98.4%. Besides, the growth in the assay with SK-MEL-5 melanoma is 90.4%; in the assay on UACC-62 melanoma, 79.3%; with LOX IMVI melanoma it was 90.7%; in the assay with SK-MEL-28 melanoma, 113%; in the assay on SK-MEL-2 melanoma, 40%; in the assay with EKVX NSCLC, 93%. The growth with SN12C renal was 105%; in the assay with UO-31 renal it was 68.4%; in the assay with TK-10 renal it was 87.3%; in the assay on ACHN renal, 84.1%; in the assay with CAKI-1 renal, 100%; in the assay on A498 renal it was 68%. The growth is 92% with CCRF-CEM leukemia and 81% in the assay on MOLT-4 leukemia.

(Values after PubChem BioAssay (NCI).)
